Abeta rescue = A-beta toxicity reversal in yeast; 410,000 tested, 0.063% active; Potency, µM (titrated, usually from 46.1 µM), actives largely listed as activators; yeast expressing A-beta42, growth rescue, OD600, 48 h; response scale: 0% DMSO, 100% iron-clioquinol control; further: nearly all actives have a fitted effect of over 55% in size
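Yeast A-beta toxicity model in growth medium with pinned compounds, 48 h at 30 C; growth read as absorbance at 600 nm. Normalized to FeCl3/clioquinol equimolar mix (positive) and DMSO (negative).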
aSyn rescue = alpha-synuclein toxicity inhibition in yeast; Yeast expressing alpha-synuclein, growth rescue, BacTiter-Glo, 24 h; Potency, µM (highest dose often 46.1 µM), most hits filed as activators; 370,000 tested, 0.14% active; AID 652106; further: nearly all actives have a fitted effect of over 65% in size
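Readout is rescue of growth in alpha-synuclein-expressing yeast, so inhibitors of toxicity appear as activators. Growth after 24 hr at 30 deg C in galactose medium is quantified by luminescence.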
FUS yeast rescue = suppressors of FUS proteinopathy in yeast. 390,000 tested, 0.24% active. AID 1347120. Potency, µM (titrated, usually from 76.6 µM), hits mostly activators. S. cerevisiae FUS-expressing, growth rescue, OD600, 24 h; further: nearly all actives have a fitted effect of over 55% in size
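Quantitative HTS measuring growth restoration of FUS-toxic yeast. Galactose-induced cells (OD 0.005) were exposed 24hr at 30C to compounds at several concentrations, then absorbance at 600 nm was recorded.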
TDP-43 yeast inh = rescues yeast growth from TDP-43 toxicity; 410,000 tested, 1.8% active; TDP-43 expressing yeast growth rescue, BacTiter-Glo, 24 h; Potency, µM (doses to about 46.1 µM), actives largely listed as activators; further: nearly all actives have a fitted effect of over 50% in size
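Luminescence from BacTiter-Glo reports growth of TDP-43-expressing yeast after 24 hr at 30 deg C with compound. Cells were raffinose-pregrown to mid-log, then seeded in galactose medium at OD600=0.02.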
Large screens that a line does not name were inactive. Compounds with a hit are over-represented: about 2.1% of the library has one in this group of screens. The call rests on the fitted dose curve; in most records, active means well fitted curve in the direction sought with a large enough effect; inconclusive means small, poorly fitted or top-dose-only effect, or another doubt; inactive means no such curve, though single readings can be large; an effect the other way counts as inactive or inconclusive.

COc1ccccc1Cc1c(-c2ccc(C)cc2)nc2c(C)cc(Br)cn12	FUS yeast rescue inconclusive, TDP-43 yeast inh 35µM
O=C(OCc1c(Cl)cccc1Cl)c1cccnc1Cl	TDP-43 yeast inh 13µM
Cc1cccc2c(=O)n(C(=O)c3ccccc3)c(N)nc12	TDP-43 yeast inh 20µM
CC(C)n1nnnc1C1(C)CCSCC(=O)N1Cc1cccc(C(F)(F)F)c1 (configuration not stated)	none (no result: Abeta rescue, aSyn rescue, TDP-43 yeast inh)
Cc1ccc(C2CC2C(=O)NNC(=S)Nc2cccc(Cl)c2)cc1 (configuration not stated)	FUS yeast rescue inconclusive, TDP-43 yeast inh 14µM
Cc1ccc(CNC(=O)Cn2cc(S(=O)(=O)Cc3ccccc3F)c3ccccc32)cc1	none (no result: aSyn rescue)
Cc1cc(NC(=O)COC(=O)c2c(Cl)cccc2Cl)no1	TDP-43 yeast inh 16µM
COc1cccc(-n2c(-c3ccccc3F)nc3c(cnn3-c3ccc(C)cc3)c2=O)c1	FUS yeast rescue 16µM (no result: aSyn rescue)
CN(C)c1ccc(/C=C/c2ccnc3ccccc23)cc1	none (no result: Abeta rescue, FUS yeast rescue, TDP-43 yeast inh)
Cc1cc(NC(=O)c2cc(-c3ccncc3)nc3ccccc23)ccc1Br	TDP-43 yeast inh 18µM (no result: FUS yeast rescue)
CC(C)CC(C(=O)OCC(=O)Nc1cccc(Cl)c1)N1C(=O)C2CC=CCC2C1=O (configuration not stated)	TDP-43 yeast inh 35.5µM (no result: FUS yeast rescue)
CCOC(=O)c1sc(=S)n(-c2ccc(OC)cc2)c1C	TDP-43 yeast inh 20µM
CC(C)N1CCCCC(NC(=O)c2ccc(F)cc2)C1=O (configuration not stated)	none (no result: Abeta rescue, aSyn rescue, TDP-43 yeast inh)
CC(c1ccccc1)n1cc(C(=O)N2CCCN(Cc3ccccc3)CC2)nn1 (configuration not stated)	none (no result: Abeta rescue, aSyn rescue, TDP-43 yeast inh)
CCOC(=O)c1cnc2ccc(OCC)cc2c1N1CCN(c2ccccc2OC)CC1	TDP-43 yeast inh 35.5µM
CC(C)COc1ccc(C(=O)NCC2OCCc3ccccc32)cc1 (configuration not stated)	none (no result: aSyn rescue)
COc1ccc(OC)c(-c2csc(NC(=O)Cc3ccccc3OC)n2)c1	TDP-43 yeast inh 10µM
CC(=O)Nc1ccc2c(c1Br)Cc1ccccc1-2	TDP-43 yeast inh 17.8µM
COc1ccc(/C=N/Nc2ccc(C(=O)O)cc2)cc1OC	none
Clc1cccc(CNc2ccn3nc(-c4ccc(OCc5ccccc5)cc4)cc3n2)c1	none
O=C(C(=O)N1CCN(c2ccccc2Cl)CC1)c1c[nH]c2ccccc12	aSyn rescue 18µM, TDP-43 yeast inh 22µM (no result: Abeta rescue)
CCCCNC(=O)C[C@H]1C[C@@]2(C(=O)OC)C(=C[C@H](C3CCCC3)O[C@@H]2C)N(Cc2cccc3ccccc23)C1=O	FUS yeast rescue 13µM (no result: Abeta rescue, aSyn rescue, TDP-43 yeast inh)
Cc1cc(C)c(NC(=O)CNC(=O)COC(=O)Cc2ccccc2C)c(C)c1	none
CCC[C@@H](/C=C/C(=O)OC(C)(C)C)Sc1ccccc1OC	none (no result: Abeta rescue, aSyn rescue, TDP-43 yeast inh)
Cc1cccc(NC(=O)CSc2nnc(SCc3ccc(Cl)cc3)s2)c1	none (no result: Abeta rescue, aSyn rescue, TDP-43 yeast inh)
Nn1cnc2scc(-c3ccc(Cl)cc3)c2c1=O	TDP-43 yeast inh inconclusive
Cc1ccc(NC(=O)CN2C(=O)CC(c3ccco3)Sc3ccccc32)cc1Cl (configuration not stated)	none
O=C(c1ccc(-c2ccc([N+](=O)[O-])cc2)o1)N1CCCCCCC1	FUS yeast rescue inconclusive
CCc1ccc(NC(=O)CSc2nccn2-c2ccc(F)cc2)cc1	Abeta rescue inconclusive, TDP-43 yeast inh 16µM (no result: aSyn rescue)
O=C(COC(=O)c1ccc(Sc2ncn[nH]2)c([N+](=O)[O-])c1)Nc1ccc(Cl)c(Cl)c1	none (no result: Abeta rescue, aSyn rescue, TDP-43 yeast inh)
Cc1ccc(NC(=O)C2CC3CCC2C3)cc1 (configuration not stated)	none (no result: Abeta rescue, aSyn rescue, TDP-43 yeast inh)
CCc1cccc2sc(N3CCN(C(=O)c4cc5ccccc5cc4OC)CC3)nc12	none (no result: aSyn rescue)
O=C(NC12CC3CC(CC(C3)C1)C2)c1ccc([N+](=O)[O-])o1	TDP-43 yeast inh 20µM
CC(=O)c1cccc(NC(=O)C2Cc3c(-c4ccc(Cl)cc4)ccnc3O2)c1 (configuration not stated)	aSyn rescue inconclusive, FUS yeast rescue 40µM, TDP-43 yeast inh inconclusive
CCCCN1CN2Cc3cc(OC)ccc3C2CS1(=O)=O (configuration not stated)	none (no result: Abeta rescue, aSyn rescue, TDP-43 yeast inh)
C=CCN=c1scc(-c2ccc(F)cc2)n1/N=C/c1ccccn1	Abeta rescue inconclusive, TDP-43 yeast inh inconclusive
O=C(/C=C/c1ccco1)NC(=S)Nc1ccccc1N1CCOCC1	TDP-43 yeast inh 25.1µM

Screening data from PubChem.
